D3 ag = D3 dopamine receptor (human) agonism; P35462; 410,000 tested, 0.58% active; D3R DiscoveRx beta-arrestin cells, luminescence, 90 min; max activation, %; AID 652048; in the data active = max activation above about 30%
Target sequence (P35462 whole entry, looked up): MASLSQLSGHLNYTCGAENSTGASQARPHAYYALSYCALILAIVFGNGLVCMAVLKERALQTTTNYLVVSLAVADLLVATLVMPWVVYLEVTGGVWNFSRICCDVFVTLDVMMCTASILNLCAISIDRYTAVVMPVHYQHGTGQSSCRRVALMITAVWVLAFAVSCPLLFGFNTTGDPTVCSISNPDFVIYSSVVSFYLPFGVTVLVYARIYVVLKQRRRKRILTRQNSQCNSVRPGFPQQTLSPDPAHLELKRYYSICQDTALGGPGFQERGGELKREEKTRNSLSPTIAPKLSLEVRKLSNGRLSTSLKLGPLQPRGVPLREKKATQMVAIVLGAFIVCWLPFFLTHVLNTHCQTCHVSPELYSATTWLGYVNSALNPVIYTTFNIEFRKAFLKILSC
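Agonist-mode cell screen: cells plated at 1500/well and incubated overnight at 37 °C, then exposed to library compounds for 90 min at 37 °C. Detection reagent was added for 30–60 min at room temperature, and luminescence was read.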
TDP1 cell CPT = DT40-hTDP1 cell growth loss with CPT; chicken DT40 Tdp1-/-;hTDP1 cells + 20 nM CPT, ATP luminescence, 48 h; Potency, µM (series often up to 46.2 µM), actives largely listed as inhibitors; 420,000 tested, 12% active; AID 686979; note: nearly all actives have a fitted effect of over 55% in size
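Chicken DT40 Tdp1-/- cells stably complemented with human TDP1 were seeded at 400 cells/well in medium containing 20 nM camptothecin, exposed to pin-transferred compounds, and grown at 37 °C for at least 48 hr. Viability was read as ATP luminescence.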
IL-1B inflam inh = blocks inflammasome-driven IL-1 beta release. activity change, % at 57.5 µM. THP-1 LPS/ATP IL-1B secretion, AlphaLISA, 16 h; active compounds read low. AID 743279. 360,000 tested, 4.7% active; in the data active = activity change below about -50%; inconclusive = mostly about -30% to -49%
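THP-1 cells pretreated 1 hr with compounds (up to 57.5 uM final), then stimulated with LPS (250 ng/mL final) plus ATP (1.25 mM final); secreted IL-1B measured by AlphaLISA after 16 hr, decreased signal indicating inhibition.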
D3 antag = blocks the human D3 dopamine receptor; D3R cells, DiscoveRx beta-arrestin luminescence, antagonist mode; active compounds read low; P35462; 360,000 tested, 2.5% active; max response, negative = inhibition, %; in the data active = max response below about -50%; inconclusive = no clear call, values can overlap the other calls
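Cells expressing the human receptor were seeded at 1500 cells/well, incubated overnight at 37 degrees C in 5% CO2, then exposed to library compounds with dopamine controls for 90 minutes at 37 degrees C before luminescent detection.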
ClpP mod = qHTS Assay for Activators of ClpP. ATP-dependent Clp protease proteolytic subunit (Bacillus subtilis (strain 168)), P80244. purified B. subtilis ClpP, FRET peptide cleavage, 20 min. Potency, µM (doses to about 57.5 µM). 340,000 tested, 1.9% active; active = well fitted falling curve with a large enough effect; inconclusive = small, poorly fitted or top-dose-only effect; inactive = no such curve, though single readings can be large or run the other way; note: the source files actives as falling curves though it sought activators and does not explain the sign; nearly all actives have a fitted effect of over 65% in size
Target sequence (P80244 whole entry, looked up): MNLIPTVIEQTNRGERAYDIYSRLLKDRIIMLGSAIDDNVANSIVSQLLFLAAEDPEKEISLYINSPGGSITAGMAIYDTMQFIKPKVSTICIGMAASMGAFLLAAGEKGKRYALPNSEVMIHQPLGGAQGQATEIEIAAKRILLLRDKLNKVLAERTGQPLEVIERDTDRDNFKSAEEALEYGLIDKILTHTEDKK
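Purified B. subtilis ClpP, 10 microg/mL final in Tris/HCl pH8 with KCl, BSA, glycerol and Tween-20, cleaved an Abz/nitrotyrosine-quenched decapeptide. Fluorescence (ex 320, em 430) was read at 0 and 20 min at room temperature. Delta was normalized to 5.8 microM ADEP and DMSO/no-enzyme controls.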
DT40 TDP1 no CPT = qHTS for Inhibitors of human tyrosyl-DNA phosphodiesterase 1 (TDP1): qHTS in cells in absence of CPT | DT40 Tdp1-/- hTDP1 cells, no CPT, ATP luminescence, 48 h | Potency, µM (highest dose often 46.2 µM), actives largely listed as inhibitors | 420,000 tested, 15% active; note: nearly all actives have a fitted effect of over 55% in size
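No-CPT arm: Tdp1-/-;hTDP1 DT40 cells (400/well) plus compounds, incubated ≥48 hr at 37 °C. Readout CellTiter-Glo luminescence.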
Hits are given with their value; n = inactive; u = inconclusive; x = no result shown; ! = a repeat was not active. A selection: hits, their analogues and other compounds. The true share with any hit is near 21%. Unless noted, calls come from the whole dose curve; as a rule, active = well fitted inhibition curve with a large enough effect; inconclusive = small, poorly fitted or top-dose-only effect; inactive = flat fitted curve, though single readings scatter.

SMILES	D3 ag	TDP1 cell CPT	IL-1B inflam inh	D3 antag	ClpP mod	DT40 TDP1 no CPT
COc1cccc(CCNCc2c(F)cccc2F)c1	n	n	n	n	x	n
CN(C)CCc1c[nH]c2cccc(O)c12	n	u	x	x	x	u
CCC(=O)N1c2ccc(S(=O)(=O)CCC(=O)N3CCC4(CC3)OCCO4)cc2CC1C (stereo unspecified)	n	n	n	n	n	n
CC1C(=O)OC2O[C@]3(C)CC[C@H]4C(C)CCC1[C@]24OO3 (stereo partly specified)	x	7.3µM	x	x	x	1.2µM
CNC(=O)Oc1cccc2c1OC(C)(C)C2	x	n	x	x	x	n
CC1CCC(C(C)C)C(OC(=O)c2ccccc2N)C1 (stereo unspecified)	n	u	x	x	x	u
CC(C)n1c(O)c(C=NCc2ccccc2)c(=O)[nH]c1=S	n	n	n	n	n	n
Cc1cc(-c2cc(C)c(N)c(C)c2)cc(C)c1N	n	n	n	n	n	n
O=C1C2CCCN2C(c2cccc(Cl)c2)N1c1ccccn1 (stereo unspecified)	n	n	n	n	n	n
CCOC(=O)CNC(=O)CNC(=O)c1nn(-c2ccc(OC)c(Cl)c2)c(=O)c2ccccc12	n	u	n	n	n	n
CCC(=NCc1ccco1)c1c(O)n(-c2ccc(Cl)cc2)c(=O)[nH]c1=O	n	n	n	n	n	n
Cn1c(=O)oc2cc(S(=O)(=O)N3CCC(C(=O)N4CCN(c5ccccc5)CC4)CC3)ccc21	n	u	n	n	n	21µM
COc1ccc(C(=O)Cn2c(NCCCl)nc3ccccc32)cc1	n	20.6µM	n	n	n	n
CC1CN(c2ccc([N+](=O)[O-])cc2Cl)CCN1 (stereo unspecified)	n	n	n	n	n	u
CCCCN1CC(=O)N2[C@H]3c4cc(C)ccc4OC[C@@H]3[C@H](c3ccccc3)[C@]2(C)C1=O	n	u	n	n	n	u
Cc1ccc(-c2nc3ccccc3c(=O)n2-n2cccc2)cc1	n	16.4µM	n	n	n	11.6µM
O=C(COc1ccccc1)N1CCN(CC2CC=CCC2)CC1 (stereo unspecified)	n	n	n	-57	x	n
COc1ccc(C(=O)c2nc3ccccc3n2C(C)C)cc1	n	n	n	n	n	n
Cc1oc2ccc(OC(=O)N3CCOCC3)cc2c1C(=O)OC(C)C	n	u	n	n	n	25.9µM
FC(F)(F)c1nc(N2CCN(c3ccccc3)CC2)nc2c1CCCCC2	n	u	n	n	u	18µM
CC(C)n1c(=O)c(C=Nc2ccc(F)cc2)c(O)n(Cc2ccco2)c1=O	n	n	n	n	x	n
COc1ccc(C(=O)N/N=C/C23CC[C@@H](O)CC2(O)CC[C@@H]2[C@@H]3CCC3(C)C(C4=CC(=O)OC4)CCC23O)cc1 (stereo partly specified)	n	n	-70.6	n	n	n
CCC(=NC(C)c1ccccc1)c1c(O)n(C)c(=O)n(C)c1=O (stereo unspecified)	n	21µM	n	n	n	7.3µM
CCOC(=O)[C@]12Cc3cc(C)ccc3[C@H]1N(Cc1ccccc1)C(=O)c1cc(F)c(F)cc12	n	21µM	x	n	n	15µM
Cc1cc(C)c2c(ccc3cccc[n+]32)c1	n	u	-61	n	n	21µM
SMILES	D3 ag	TDP1 cell CPT	IL-1B inflam inh	D3 antag	ClpP mod	DT40 TDP1 no CPT
CCOC(=O)[C@]12Cc3ccccc3[C@H]1N(C(C)C)C(=O)c1cc(OC)ccc12	n	23µM	-116	n	n	15µM
Cc1cccc2c1=NC(=O)/C(=C/c1c(O)[nH]c(=O)[nH]c1=O)C=2	n	u	n	n	13µM	n
NC(CCc1ccccc1)c1csc(NC(=O)Nc2ccccc2Oc2ccccc2)n1 (stereo unspecified)	n	6.5µM	-79	n	n	6.5µM
COC/C=C1\CN2C3C[C@@H]1[C@H]1COC4=Nc5cc(OC)c(OC)c(OC)c5[C@@]43C[C@@H]12	n	n	n	n	n	n
CCOc1ccc(N2CC(c3nc4ccccc4n3CCC3CCCCC3)CC2=O)cc1 (stereo unspecified)	n	7.3µM	x	x	n	5.2µM
CCOC(=O)C1C(=O)NC23CCCC2C1c1ccccc1O3 (stereo unspecified)	n	n	n	n	n	n
Cc1ccc(Cn2nnnc2CN2CCC(n3nnc4cc(C(F)(F)F)ccc43)CC2)cc1	n	u	u	n	n	21µM
C[C@@H]1CN([C@H](C)CO)C(=O)CCCn2nncc2CO[C@H]1CN(C)C(=O)Oc1ccc2ccccc2c1	n	n	n	n	n	n
Fc1ccc(CNCCc2c[nH]c3ccccc23)cc1	n	u	-81	n	x	4.6µM
Cc1c(C)c2c(c(C)c1OC(=O)CCC(=O)OCCO)CC[C@@](C)(CCC[C@H](C)CCC[C@H](C)CCCC(C)C)O2	n	11µM	x	x	x	u
Fc1ccccc1CCNCc1cccc(Cl)c1Cl	n	u	n	-58	n	n
O=C1CCCC2[C@@H]3CCCN4CCC[C@@H](CN12)C34 (stereo partly specified)	x	n	x	x	x	n
Cn1c(=O)c2c(nc(SCc3ccccc3)n2Cc2ccc(Cl)cc2)n(C)c1=O	n	u	u	n	n	u
O=C(CCCCCCCCC#CI)Oc1ccccc1	n	u	x	x	x	u
Cc1cnc(SCc2ccccn2)nc1C1CCCN(C(=O)c2ccc(-c3ccccc3F)cc2)C1 (stereo unspecified)	x	u	x	x	x	23µM
COc1cc(C2Nc3c(C)cc(C)cc3-c3cc(C)nn32)cc(OC)c1O (stereo unspecified)	n	5.8µM	x	x	n	4.1µM
CCNC(C)Cc1cccc(C(F)(F)F)c1 (stereo unspecified)	n	n	x	x	x	n
Cn1c(O)c(C=NC2CCN(Cc3ccccc3)CC2)c(=O)[nH]c1=O	n	n	n	n	n	n
O=C(NCC1=C(c2cccc3ccccc23)C[C@@H]2CC[C@H]1N2Cc1ccco1)c1cccs1	n	u	n	-51	n	15µM

Source: PubChem
